Source: PMC10668032, “Altered binding affinity of SIX1-Q177R correlates with enhanced WNT5A and WNT pathway effector expression in Wilms tumor”
Over roughly 33,000 sequences, “e-score” has its median near -0.05; the highest 2% begin near 0.38. For the sample, the highest values were picked, then their nearest neighbours and some sequences at random.

These sequences were tested against T1, SIX1-Q177R homeodomain (human, UniProt Q15475 108-198, Q177R) (assay: universal protein binding microarray; Universal all-10-mer PBM (8x60K, AMADID 030236), 300 nM GST-tagged protein, Alexa Fluor 488 anti-GST; buffer, salt, pH and temperature not stated (as in Berger); high values mean tight binding). Settings: protein: ivt; tags: N-terminal GST; dsDNA, one strand shown.
T1 sequence: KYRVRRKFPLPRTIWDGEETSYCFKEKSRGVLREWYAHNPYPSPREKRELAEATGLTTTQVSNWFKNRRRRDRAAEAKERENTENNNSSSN
How it was run: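 After in vitro transcription/translation, GST-tagged homeodomains were quantified against a recombinant GST standard curve by anti-GST western blot. They were then placed in duplicate at 300 nM final concentration on universal 'all 10-mer' protein binding microarrays of 8×60K format.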

| Sequence | binding signal [E-score] |
| --- | --- |
| GTGATACA | 0.172 ± 0.0198 |
| GGGTAACA | 0.281 ± 0.0312 |
| AATTTACA | 0.182 ± 0.0161 |
| CGTGTAAA | 0.435 ± 0.0253 |
| CTTGTGTA | 0.154 ± 0.0563 |
| GCGGATAC | 0.2681 ± 0.00246 |
| GTAACATA | 0.196 ± 0.0373 |
| GTGGTGCA | 0.189 ± 0.00669 |
| GGTGCTTA | 0.234 ± 0.00599 |
| CACCTTGG | 0.344 ± 0.0104 |
| AAGGGGGT | 0.293 ± 0.0313 |
| CCCCGACA | 0.324 ± 0.012 |
| CCCTCCCA | 0.176 ± 0.0422 |
| ACACGCAT | 0.383 ± 0.00385 |
| CCCCTGCA | 0.17 ± 0.016 |
| AGTACAAG | 0.205 ± 0.0236 |
| CCCAACAA | 0.199 ± 0.00812 |
| AGGGTACA | 0.237 ± 0.00699 |
| ACACACGC | 0.267 ± 0.0306 |
| GTGTACGA | 0.43943 ± 0.000382 |
| GTCACACA | 0.215 ± 0.0441 |
| CGTGATAC | 0.248 ± 0.0091 |
| CTACACCA | 0.4741 ± 0.00151 |
| CACCGTTC | 0.3236 ± 0.00306 |
| GTTTCACA | 0.161 ± 0.0356 |

| Sequence | binding signal [E-score] |
| --- | --- |
| AGTCACAC | 0.326 ± 0.0101 |
| AACACTCT | 0.35 ± 0.036 |
| GTGTCTTA | 0.3629 ± 0.00242 |
| CTACCCCC | 0.268 ± 0.0213 |
| ACGTAGAG | 0.156 ± 0.0478 |
| AATCTGGT | 0.159 ± 0.0527 |
| GACGCCCC | 0.182 ± 0.00373 |
| AGGGGGAT | 0.23 ± 0.0203 |
| GTGTGACA | 0.436 ± 0.0156 |
| ACGTGTCC | 0.347 ± 0.017 |
| AGGTGTGC | 0.322 ± 0.019 |
| ACCGACAC | 0.425 ± 0.0144 |
| GGAGTAGA | 0.2198 ± 0.000615 |
| GTATCCAA | 0.292 ± 0.0191 |
| AACACTGA | 0.35 ± 0.0172 |
| GGTGTTTA | 0.4563 ± 0.00286 |
| CCCAGACA | 0.16 ± 0.0032 |
| AAACCCAG | 0.219 ± 0.0117 |
| ACGGGAGT | 0.186 ± 0.00625 |
| GGGTTCAC | 0.184 ± 0.0552 |
| CCCTGTAC | 0.173 ± 0.0309 |
| ATCCGACA | 0.238 ± 0.04 |
| CGCACACA | 0.16 ± 0.0759 |
| CTGATACA | 0.24 ± 0.00405 |
| CCTATAAC | 0.194 ± 0.0389 |

| Sequence | binding signal [E-score] |
| --- | --- |
| CACGCTAC | 0.242 ± 0.0124 |
| ACTGGTAC | 0.192 ± 0.00471 |
| ATTGACCC | 0.167 ± 0.0261 |
| ACACGACT | 0.411 ± 0.00971 |
| CGTGTACC | 0.4357 ± 0.00135 |
| CACTGGGG | 0.287 ± 0.0142 |
| GAGCACCA | 0.243 ± 0.0142 |
| TGTGTAAA | 0.235 ± 0.0184 |
| CACCCCAG | 0.36 ± 0.0234 |
| ACGCCACT | 0.159 ± 0.00951 |
| CACACTGC | 0.258 ± 0.0222 |
| CACACCGA | 0.405 ± 0.0194 |
| CTCCGTTC | 0.182 ± 0.0356 |
| AATGCACC | 0.162 ± 0.026 |
| CCATTACA | 0.162 ± 0.00552 |
| CACCCAGA | 0.189 ± 0.0293 |
| TGGGAACA | 0.172 ± 0.0191 |
| GATACCAA | 0.263 ± 0.0211 |
| GGGTATCA | 0.3904 ± 0.00193 |
| AGACACTC | 0.3634 ± 0.00141 |
| AACACGAT | 0.358 ± 0.00931 |
| GGGAGTAC | 0.2586 ± 0.000728 |
| CACCACTC | 0.322 ± 0.00333 |
| GTGTAGCA | 0.425 ± 0.0131 |
| TAGTGAGA | 0.154 ± 0.0331 |

| Sequence | binding signal [E-score] |
| --- | --- |
| CCCCCGGC | 0.2104 ± 0.00182 |
| CACTCTAC | 0.291 ± 0.0135 |
| ATGACCCC | 0.318 ± 0.0237 |
| CCCCCGAA | 0.238 ± 0.0222 |
| GGGTCCAA | 0.218 ± 0.025 |
| GGCGAACA | 0.198 ± 0.0404 |
| CACCAGTG | 0.404 ± 0.0086 |
| ATGGACAC | 0.419 ± 0.00799 |
| ACTCCTGA | 0.206 ± 0.00412 |
| ACGCGGTG | 0.334 ± 0.012 |
| ACACCACA | 0.485 ± 0.000106 |
| GTGTGAAC | 0.362 ± 0.00749 |
| GGTATCAC | 0.3993 ± 0.00177 |
| GCCGGGTA | 0.197 ± 0.033 |
| CGGGATCC | 0.209 ± 0.0344 |
| CCTTGACC | 0.172 ± 0.00687 |
| GGGGTTAA | 0.198 ± 0.00273 |
| CCCGTAGG | 0.178 ± 0.00511 |
| ACTCTTAT | 0.212 ± 0.0414 |
| CAACCACG | 0.155 ± 0.0108 |
| GACCCCCA | 0.233 ± 0.0487 |
| CTGCGACA | 0.195 ± 0.00854 |
| AGCGTGTC | 0.393 ± 0.00925 |
| CTCCCCTA | 0.159 ± 0.0508 |
| GAGGGTTA | 0.185 ± 0.00774 |

| Sequence | binding signal [E-score] |
| --- | --- |
| CCGTGCTC | 0.226 ± 0.0264 |
| AGTGGTAG | 0.157 ± 0.00503 |
| ACACCGAG | 0.4783 ± 0.00449 |
| ATCAGACA | 0.204 ± 0.00355 |
| AGACACCC | 0.469 ± 0.00936 |
| CGTGTCGA | 0.404 ± 0.0138 |
| GGTGCCAC | 0.195 ± 0.0196 |
| AAGGGGTG | 0.227 ± 0.00304 |
| CGCGGGTA | 0.273 ± 0.00467 |
| GTGTCTAA | 0.394 ± 0.0134 |
| CCGGGTTA | 0.2 ± 0.024 |
| CACGCCCC | 0.29 ± 0.0136 |
| CCGGATCA | 0.176 ± 0.0156 |
| GCAACACC | 0.4669 ± 0.000587 |
| GCGGGTAA | 0.164 ± 0.019 |
| TACACTCA | 0.402 ± 0.0151 |
| ACCGCACA | 0.232 ± 0.00335 |
| ACCGTGTA | 0.4376 ± 0.00046 |
| GGTTTAAC | 0.1932 ± 0.000396 |
| ACCCCAGG | 0.249 ± 0.0168 |
| GGGATCCA | 0.211 ± 0.0194 |
| GGATACTA | 0.152 ± 0.0189 |
| AGCGGGTA | 0.158 ± 0.0257 |
| CTTGGGGA | 0.158 ± 0.0109 |
| GAACCCCC | 0.244 ± 0.0572 |

| Sequence | binding signal [E-score] |
| --- | --- |
| CACCTACG | 0.232 ± 0.0231 |
| ACGTGTCG | 0.383 ± 0.00518 |
| CCCCACAG | 0.172 ± 0.025 |
| AAACGGTG | 0.308 ± 0.011 |
| ACTGTGTG | 0.177 ± 0.0389 |
| ACACGCCT | 0.416 ± 0.0145 |
| CACCCCGC | 0.337 ± 0.0136 |
| GGTATATA | 0.1906 ± 0.000509 |
| CGTGTACA | 0.427 ± 0.00703 |
| GAACACAC | 0.319 ± 0.0348 |
| CGGATACA | 0.294 ± 0.0106 |
| ACCCGATA | 0.237 ± 0.00872 |
| GTGTAATA | 0.451 ± 0.00861 |
| AATCACAC | 0.348 ± 0.00368 |
| CCAACTAC | 0.151 ± 0.00402 |
| CCCTTAGG | 0.175 ± 0.00592 |
| AAGACACT | 0.3744 ± 0.00267 |
| AGTGACCC | 0.234 ± 0.019 |
| CGGAGTCA | 0.356 ± 0.0051 |
| ATAGGGGG | 0.259 ± 0.00343 |
| CACGACAC | 0.448 ± 0.0167 |
| CAACACCG | 0.46689 ± 0.000212 |
| AGGGTATA | 0.199 ± 0.0079 |
| TGTGTTAA | 0.171 ± 0.00303 |
| CACCCACA | 0.365 ± 0.00539 |

| Sequence | binding signal [E-score] |
| --- | --- |
| CACCATGA | 0.289 ± 0.0156 |
| CAACACGG | 0.38 ± 0.0301 |
| AAACACTG | 0.344 ± 0.0208 |
| CACCGAGG | 0.2466 ± 0.00166 |
| AACACTCA | 0.3999 ± 0.00301 |
| ACTAGGGA | 0.18 ± 0.018 |
| AGTATACA | 0.235 ± 0.0155 |
| ATCCACAC | 0.297 ± 0.0245 |
| AGTGATCC | 0.184 ± 0.018 |
| CCTTACAC | 0.439 ± 0.0105 |
| ACGGTGCG | 0.167 ± 0.0105 |
| CGTTTACA | 0.154 ± 0.0251 |
| GTGTCAAC | 0.443 ± 0.00646 |
| CCGGGCGA | 0.151 ± 0.0223 |
| GGACACTA | 0.358 ± 0.00739 |
| CACACTCA | 0.21 ± 0.0192 |
| CCCCATGC | 0.201 ± 0.0118 |
| ACCCCAGT | 0.27 ± 0.0137 |
| ATCCCCAC | 0.211 ± 0.0453 |
| CCCGTCTC | 0.239 ± 0.00285 |
| GTGTCAGA | 0.4533 ± 0.00139 |
| CACCCCTG | 0.351 ± 0.0108 |
